# Assay results reported in PubChem BioAssay.
# Inconclusive results are not listed. Activity calls are given as the source filed them. Unless noted, cut-off not given; nearly all actives show AC50 up to about 26 µM.
# Columns and labels:
# [1] = viability loss in pontine glioma line – cell-based, SU-DIPG-XVII, MIPE5.0, CellTiter-Glo, qHTS, dose response (AID 1347060); conditions: CellTiter-Glo ATP luminescence;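 on AC50: cells exposed to compound for 48 hours before viability readout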
# [2] = viability loss in pontine glioma line – cell-based, SU-DIPG-XIII, MIPE5.0, CellTiter-Glo, qHTS, dose response (AID 1347064; cut-off not given, nearly all actives have AC50 up to about 23 µM;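 on AC50: cells exposed to compound for 48 hours before the viability read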); conditions: CellTiter-Glo ATP luminescence
# [3] = viability loss in pontine glioma line – cell-based, SU-DIPG-XXV, MIPE5.0, CellTiter-Glo, qHTS, dose response (AID 1347065); conditions: CellTiter-Glo ATP luminescence;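 further: cells exposed to compound for 48 hours before ATP readout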
# [4] = JHH-DIPG-1 glioma cell viability, MIPE5.0 library, CellTiter-Glo luminescence, qHTS (AID 1347067); conditions: JHH-DIPG-1 glioma viability, CellTiter-Glo ATP luminescence;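 further: cells exposed to compound for 48 hours before readout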
# [5] = viability loss with induced miR-34 in A549 – imaging, A549 dox-inducible miR-34, nuclei and caspase counts, primary screen (AID 1347080;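 active means compounds whose cell count with miR-34 switched on is under 0.7 times the count with it off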); conditions: A549 miR-34 inducible, Hoechst nuclei count, 48 h
# [6] = MELAS cybrid and Rieske KO viability enhancers – cell-based, MELAS cybrids, Rieske KO mouse fibroblasts, CellTiter-Glo, primary screen (AID 1508586;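 active means mean z-score across replicates of 1.96 or higher in either the MELAS or the Rieske mutant cell line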;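 further: z relative to plate mean and SD of compound and empty wells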); conditions: low glucose
# [7] = growth inhibition of DIPG cells – cell-based, MIPE5.0 library, qHTS (AID 1347068; cut-off not given, nearly all actives have IC50 up to about 30 µM;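 on IC50: cells exposed to compound for 48 hours before viability readout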); conditions: SU-DIPG-XXV viability
# [8] = P. berghei load reduction in hepatocytes – cell-based, HepG2, luciferase luminescence, HepG2 viability, primary screen (AID 624349; in the data active means parasite load remaining mostly below about 12%, no sharp cut-off; inactive means mostly above about 10%;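 further: 100% = mean of DMSO negative control wells on the same plate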); conditions: P. berghei liver stage in HepG2, luciferase luminescence, concentration not given here; parasite load remaining: stronger effect = lower value; viability: measured here: HepG2 viability without parasites
# [9] = galactose survival enhancers in mitochondrial complex I cybrids – cell-based, galactose medium, ATP luminescence, primary screen (AID 1645843;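 active means z-score of at least 1.8 in each of two replicates, scored against plate mean and spread of sample wells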;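 further: positive z means more ATP and so rescue of galactose-driven cybrid death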); conditions: complex I mutant cybrid cells, 72 h, stronger effect = higher value
# [10] = stronger effect = lower value, cell number ratio, induced over uninduced
# [11] = measured here: relative caspase fold change +Dox/-Dox
# [12] = measured here: total cells with miR-34 induction, stronger effect = lower value
# [13] = measured here: total cells without miR-34 induction
# [14] = MELAS cybrid survival, CellTiter-Glo 48 h, stronger effect = higher value
# [15] = Rieske KO mouse fibroblast survival, CellTiter-Glo 72 h
structure (smiles),measurement,setting,value
COc1cc2ncnc(Oc3cccc(NC(=O)Nc4cc(C(C)(C)C(F)(F)F)on4)c3)c2cc1OC,AC50,[1],5.9 µM (active)
same,AC50,[2],16.6 µM (active)
same,AC50,[3],10.5 µM (active)
same,AC50,[4],14.8 µM (active)
same,fold change,[5]; [10],0.934 (inactive)
same,fold change,[5]; [11],0.373
same,cell count,[5]; [12],3270
same,cell count,[5]; [13],3490
same,z-score,[6]; [14],-0.488 (inactive)
same,z-score,[6]; [15],1.15
COc1ccc([C@@H](O)[C@@H](C)Oc2ccc([C@H]3O[C@H](c4ccc(O[C@H](C)[C@H](O)c5ccc(OC)c(OC)c5)c(OC)c4)[C@H](C)[C@H]3C)cc2OC)cc1OC,AC50,[1],20.9 µM (active)
same,AC50,[2],5.9 µM (active)
same,AC50,[3],10.5 µM (active)
same,IC50,[7],11.8 µM (active)
O=C(O)c1ccc(CN2CCC(CN[C@@H]3C[C@H]3c3ccccc3)CC2)cc1,outcome,[1],inactive
same,outcome,[2],inactive
same,outcome,[3],inactive
same,outcome,[7],inactive
COc1cc2c(cc1OC(C)C)[C@H](c1ccc(Cl)cc1)N(c1ccc(N(C)CC3CCC(N4CCN(C)C(=O)C4)CC3)cc1)C(=O)C2 (stereo not given in full),AC50,[1],26.3 µM (active)
same,AC50,[2],20.9 µM (active)
same,AC50,[3],26.3 µM (active)
same,IC50,[7],29.5 µM (active)
CC(C)Oc1ccc(-c2nn([C@@H](C)c3oc4ccc(F)cc4c(=O)c3-c3cccc(F)c3)c3ncnc(N)c23)cc1F,outcome,[1],inactive
same,outcome,[2],inactive
same,outcome,[3],inactive
same,outcome,[7],inactive
N#CCC1(n2cc(-c3ncnc4[nH]ccc34)cn2)CN(C2CCN(C(=O)c3ccnc(C(F)(F)F)c3F)CC2)C1,outcome,[1],inactive
same,outcome,[2],inactive
same,outcome,[3],inactive
same,outcome,[7],inactive
Cc1c(F)ccc(C(=O)Nc2cc([N+](=O)[O-])ccc2N2CCN(C)CC2)c1Cl,AC50,[1],26.3 µM (active)
same,outcome,[2],inactive
same,outcome,[3],inactive
same,outcome,[7],inactive
Cc1ccc(Sc2ccccc2N2CCNCC2)c(C)c1,AC50,[1],11.8 µM (active)
same,AC50,[2],16.6 µM (active)
same,AC50,[3],10.5 µM (active)
same,AC50,[4],9.34 µM (active)
same,fold change,[5]; [10],0.93 (inactive)
same,fold change,[5]; [11],0.501
same,cell count,[5]; [12],4800
same,cell count,[5]; [13],5160
same,z-score,[6]; [14],-0.442 (inactive)
same,z-score,[6]; [15],-1.42
Cc1ccc(Nc2ncc3c(n2)N(C)C(=O)N(c2cc(NC(=O)c4cccc(C(F)(F)F)c4)ccc2C)C3)cn1,AC50,[1],0.105 µM (active)
same,AC50,[2],0.0742 µM (active)
same,AC50,[3],0.0118 µM (active)
same,IC50,[7],0.0742 µM (active)
N#Cc1ccnc(N2C(=O)CC[C@H]2C(=O)N(c2cncc(F)c2)[C@H](C(=O)NC2CC(F)(F)C2)c2ccccc2Cl)c1,outcome,[1],inactive
same,outcome,[2],inactive
same,outcome,[3],inactive
same,outcome,[7],inactive
C[C@@H](O)[C@@H]1NC(=O)[C@H](CCCCN)NC(=O)[C@@H](Cc2c[nH]c3ccccc23)NC(=O)[C@H](Cc2ccccc2)NC(=O)[C@@H](NC(=O)[C@H](N)Cc2ccccc2)CSSC[C@@H](C(=O)N[C@H](CO)[C@@H](C)O)NC1=O,parasite load remaining,[8],22.8% (inactive)
same,viability,[8],81.5%
same,outcome,[1],inactive
same,outcome,[2],inactive
same,outcome,[3],inactive
same,outcome,[4],inactive
same,fold change,[5]; [10],0.862 (inactive)
same,fold change,[5]; [11],0.995
same,cell count,[5]; [12],9290
same,cell count,[5]; [13],10800
same,z-score,[6]; [14],0.396 (inactive)
same,z-score,[6]; [15],-0.498
same,z-score,[9],0.6 (inactive)
